PubChem BioAssay AID651710 (Broad Institute, 2012)
Where “and” joins values, the source holds several entries; their conditions need not be identical. Identical values can stand only once. Hit rate of the full screen: of about 360,000 compounds, about 1,600 (0.44%) were called active.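 How the source made its calls: active means every replicate showing at least 50% inhibition; inconclusive means mean inhibition at least 50% but not in every replicate; inactive means the rest.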 The list comes from a sample in which actives are over-represented; it also holds similar structures and randomly drawn compounds. More than one record can exist for a structure, and the calls need not agree.

The compounds below were run against DNA repair protein RAD52 homolog (Homo sapiens) (UniProt P43351) (assay: RAD52 DNA annealing inhibitors, primary screen, biochemical, FRET, single point, set 2 (AID 651710)). Conditions: recombinant RAD52 DNA annealing, FRET fluorescence; at 18.7 µM; stronger effect = higher value.
DNA repair protein RAD52 homolog (Homo sapiens), sequence (P43351 whole entry, looked up): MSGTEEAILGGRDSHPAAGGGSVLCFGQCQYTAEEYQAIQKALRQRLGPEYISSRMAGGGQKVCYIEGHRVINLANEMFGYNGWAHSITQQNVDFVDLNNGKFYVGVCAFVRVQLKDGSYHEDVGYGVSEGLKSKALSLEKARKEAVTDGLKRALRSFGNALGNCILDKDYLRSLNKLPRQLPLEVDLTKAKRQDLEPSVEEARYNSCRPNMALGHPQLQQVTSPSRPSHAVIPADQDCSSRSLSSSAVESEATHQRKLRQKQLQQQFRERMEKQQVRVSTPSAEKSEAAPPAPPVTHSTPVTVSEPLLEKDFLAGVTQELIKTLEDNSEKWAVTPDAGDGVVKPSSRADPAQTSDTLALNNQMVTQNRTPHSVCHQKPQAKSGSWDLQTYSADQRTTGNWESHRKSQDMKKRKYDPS

Row | SMILES | inhibition
1 | C[C@@H]1CN([C@H](C)CO)C(=O)Cc2cc(N(C)C)ccc2O[C@H]1CN(C)S(C)(=O)=O | -4.07% (inactive)
2 | CO[C@@H]1CN(C)C(=O)c2ccc(NC(=O)C3CC3)cc2OC[C@@H](C)N(Cc2ccncc2)C[C@@H]1C | 17% (inactive)
3 | N#Cc1cccc(-c2ccc(C3[C@@H]4CN(C(=O)C5CCC5)C[C@H]3N4)cc2)c1 (some centres not stated) | -9.39% (inactive) and 14.7% (inactive)
4 | COCC(=O)N(C)C[C@@H]1Oc2ncc(C#Cc3ccccc3OC)cc2C(=O)N([C@@H](C)CO)C[C@H]1C | 0.963% (inactive)
5 | CSc1ccccc1NC(=O)COC(=O)CCCOc1ccc(C)cc1 | -13.4% (inactive)
6 | C[C@@H]1CN([C@H](C)CO)C(=O)Cc2cc(NC(=O)CCCN(C)C)ccc2O[C@@H]1CN(C)Cc1ccc(Oc2ccccc2)cc1 | 54.4% (inactive)
7 | CO[C@@H]1CN(C)C(=O)c2cc(NS(=O)(=O)c3cn(C)cn3)ccc2OC[C@@H](C)N(CCC(F)(F)F)C[C@H]1C | 7.94% (inactive)
8 | O=C(NCCN1CCOCC1)c1cccc(S(=O)(=O)Nc2ccc(F)cc2)c1 | 2.89% (inactive)
9 | CS(=O)(=O)N1[C@H](C(=O)NCc2ccncc2)[C@@H](CO)[C@@H]2Cn3c(ccc(C4=CCCCC4)c3=O)[C@@H]21 | -1.92% (inactive)
10 | Cc1ccccc1-c1ccc(C2[C@@H]3CN(C(=O)C4CCCCC4)C[C@H]2N3)cc1 (some centres not stated) | 54.8% (active) and 0.102% (inactive)
11 | CCCNC(=O)N1[C@@H]2CNC[C@H]1C2c1ccc(-c2ccccc2)cc1 (some centres not stated) | -12.3% (inactive) and 2.3% (inactive)
12 | C[C@H]1CN([C@@H](C)CO)C(=O)CCCn2nncc2CO[C@@H]1CN(C)C(=O)Nc1ccc(N2CCN(C)CC2)cc1 | 60.1% (active) and 24.7% (inactive)
13 | CN(C)CC(=O)N1[C@@H](C#N)[C@@H](c2ccccc2-c2ccccc2F)[C@@H]1CO | -4.36% (inactive)
14 | CN(C)CCNC(=O)c1ccc(-c2cn3c(-c4ccc(Oc5ccccc5)cc4)cnc3cn2)cc1 | 85.7% (active)
15 | CN(C)C(=O)c1cccc(-c2cnc3c(NC=O)cc(-c4ccc(F)cc4)cn23)c1 | -55.7% (inactive)
16 | COc1cccc(NC(=O)Nc2ccc3c(c2)C(=O)N(C)C[C@H](OC)[C@@H](C)CN[C@@H](C)CO3)c1 | 45.9% (inactive)
17 | COc1ccc(NC(=O)Nc2ccc3c(c2)[C@@H]2C[C@H](CC(=O)N4CCCCC4)O[C@H](CO)[C@@H]2O3)cc1 | -6.62% (inactive)
